Cruzain noTriton: blocks cruzain activity in detergent-free assay. purified cruzain, Z-FR-AMC fluorescence, no detergent. Potency, µM, for inactives: max response, negative = inhibition, hits mostly inhibitors. 200,000 tested, 2.3% active;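 further: plate controls were enzyme without inhibitor for no effect and buffer without enzyme for full effect; nearly all actives have a fitted effect of over 40% in size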
Target sequence (P25779 123-467 limits assumed): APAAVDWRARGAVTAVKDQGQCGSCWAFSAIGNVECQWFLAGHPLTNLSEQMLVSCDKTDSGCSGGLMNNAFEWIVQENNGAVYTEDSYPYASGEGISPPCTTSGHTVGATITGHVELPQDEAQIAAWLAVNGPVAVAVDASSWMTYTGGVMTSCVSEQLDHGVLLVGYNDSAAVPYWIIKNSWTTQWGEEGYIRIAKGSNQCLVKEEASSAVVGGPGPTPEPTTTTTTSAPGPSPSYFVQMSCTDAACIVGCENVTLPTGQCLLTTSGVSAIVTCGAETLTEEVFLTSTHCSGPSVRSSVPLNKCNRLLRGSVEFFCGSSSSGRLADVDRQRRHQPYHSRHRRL
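Detergent-free condition (0.00005% Triton X-100) in acetate buffer pH 5.5 with DTT. 1.5 nM enzyme and compound were pre-mixed 15 min, then 2 uM Z-FR-AMC substrate added; reaction progress from fluorescence change between first and third reads (60 s).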
Cruzain inh Det: cruzain (T. cruzi) inhibition with detergent | P25779 | purified cruzain, Z-FR-AMC fluorescence, 0.01% Triton | Potency, µM, inactives show max response, negative = inhibition, most hits filed as inhibitors | 200,000 tested, 0.43% active | AID 1478;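 further: plate controls were neutral wells for no effect and buffer without enzyme for full effect; nearly all actives have a fitted effect of over 40% in size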
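Compounds were screened in titration against cruzain (1.5 nM) with 0.01% Triton X-100 to counter colloidal aggregation. Activity was the AMC fluorescence increase over 60 s after adding 2 uM Z-FR-AMC at pH 5.5.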
Starred values were filed as active, the others as inactive; ? = inconclusive; ! = not active in a repeat. The list is not random: actives were taken first. Their share in the collection is about 2.6%. The call rests on the fitted dose curve; in most records, active means well fitted curve in the direction sought with a large enough effect; inconclusive means small, poorly fitted or top-dose-only effect, or another doubt; inactive means no such curve, though single readings can be large; an effect the other way counts as inactive or inconclusive. Potency means the concentration at half of the fitted maximal effect.

SMILES | Cruzain noTriton | Cruzain inh Det
FC(F)Sc1ccc(NC(=S)NC2CCC(NC(=S)Nc3ccc(SC(F)F)cc3)CC2)cc1 (configuration not stated) | 16µM* | 2%
CC1=NN(c2ccccc2)C(=O)/C1=C\c1c(C)[nH]n(-c2ccccc2)c1=O | 2% | 1%
[O-]/C(=C(\C(=S)Nc1cccc2ccccc12)[n+]1ccccc1)c1ccc2c(c1)OCCO2 | 13µM* | -6%
O=C(O)COc1ccccc1/C=C1\SC(=S)N(/N=C/c2ccccc2O)C1=O | ? | 28µM*
Cc1cccc(N(C)S(=O)(=O)c2nnc(NC(=O)c3cccs3)s2)c1 | 0% | -1%
CCC(=O)N1CCc2cc(CNC(=O)Nc3ccc(OC)cc3OC)ccc21 | -5% | 0%
Cc1ccc(OCc2nnc(NC(=O)c3ccco3)s2)cc1 | -11% | -1%
C=CCNc1oc(/C=C/c2ccccc2)nc1C#N | ? | 32µM*
CCC(=O)N1CCc2cc(S(=O)(=O)NC(CC(C)C)C(=O)NCc3ccc(F)cc3)ccc21 (configuration not stated) | -2% | -3%
Cc1ccc(S(=O)(=O)N/N=C2/CC(c3ccccc3)Oc3ccccc32)cc1 (configuration not stated) | 25µM* | -3%
Cc1cc(C(=O)COC(=O)c2ccc(O)cc2)c(C)n1CC1COc2ccccc2O1 (configuration not stated) | 25µM* | -4%
CN(c1ccc(OCC(=O)Nc2nc(-c3ccccc3)cs2)cc1)S(=O)(=O)c1ccc(F)cc1 | 7.9µM* | 0%
O=C(c1ccc2c(c1)N(Cc1c(F)cccc1Cl)C(=O)c1ccccc1S2)N1CCOCC1 | 20% | -3%
CCCCC(=O)Nc1nc(C)c(-c2csc(Nc3cc(OC)ccc3OC)n2)s1 | ? | -2%
COc1cccc(/C=C/C(=O)OCC(=O)Nc2ccccc2Sc2ccccc2)c1 | -27% | -5%
Cc1nc(NC(=O)c2ccccc2)sc1-c1csc(Nc2cccc(F)c2)n1 | ? | 5%
CN1CCN(c2ncc3ncc(=O)n(C[C@H]4CCCO4)c3n2)CC1 | 20µM* | ?
CCc1ccccc1Nc1ncnc2c1cnn2-c1ccc(Cl)cc1 | 7% | -8%
Cc1ccc(Nc2ncc(C(=O)N3CCN(c4cccc(Cl)c4)CC3)c3ccccc23)cc1Cl | 7.9µM* | -6%
Cc1ccc(NCc2ccccc2-c2nnc(-c3ccccc3Cl)o2)c(C)c1 | 5% | -3%
O=S(=O)(CCc1ccccc1)c1nnnn1-c1ccccc1 | -1% | 5%
CC(C)c1ccc(NC(=O)c2cc(S(=O)(=O)N(C)C3CCCCC3)ccc2F)cc1 | -8% | 0%
FC(F)(F)c1cnc(-c2cnc3c(-c4ccc(Cl)cc4)cnn3c2)c(Cl)c1 | 10µM* | 5%
COc1ccc(C2Nc3ccccc3C(=O)N2Cc2ccco2)cc1COc1ccc([N+](=O)[O-])cc1 (configuration not stated) | ? | 0%
CC(C)NC(=O)c1ccccc1NC(=O)/C=C/c1ccc([N+](=O)[O-])cc1 | -5% | 5%
SMILES | Cruzain noTriton | Cruzain inh Det
COc1ccc(CNC(=O)c2cc(Nc3ccc(C)cc3C)nc3ccccc23)cc1 | 9% | -10%
Cc1sc2c(c1C)CN(C(C)(C)C)CN2C(=O)c1ccccc1 | 25µM* | -1%
CCS(=O)(=O)N1Cc2ccccc2CC1C(=O)Nc1nccs1 (configuration not stated) | -5% | 7%
CCc1ccc(NC(=O)Cn2nc(C(F)(F)F)c3c2CCC3)cc1 | -18% | -3%
COc1ccc2[nH]c3c(NCCN(C(C)C)C(C)C)ncnc3c2c1 | 13µM* | ?
Cc1ccc(NC(=O)C2CC(=O)N/C(=N/N=C/c3ccco3)S2)cc1 (configuration not stated) | ? | -2%
CCOC(=O)c1c(-c2ccccc2)csc1NC(=S)NC | -3% | -14%
O=C(O)c1cccc(NC(=O)c2cccc(S(=O)(=O)N3CCCCC3)c2)c1 | 2% | -3%
Cc1cc(C)cc(-n2ccn(CC(=O)Nc3ccccc3F)c(=O)c2=O)c1 | 0% | -7%
CCOC(=O)c1c(NC(=O)c2cc3n(n2)C(C(F)(F)F)CC(c2ccccc2)N3)sc(C)c1C (configuration not stated) | 16µM* | -2%
C=CC(C)(O)CC1[C@@]2(C)CCCC(C)(C)C2CC[C@]1(C)O (some centres not stated) | ? | -5%
COC(=O)c1ccc(CSc2nc3c([nH]c4ccccc43)c(=O)n2-c2cccc(Cl)c2)o1 | 8% | -2%
Cc1ccc(Cn2cc(S(=O)(=O)c3ccc(Cl)cc3)c(=O)c3cc(F)ccc32)cc1 | ? | 0%
CCc1c(C)sc(NC(=O)CCc2ccc(OC)cc2)c1C(N)=O | 1% | -1%
COc1ccc(NC(=O)CSC2=Nc3ccccc3N=C(c3ccc(F)cc3)C2)cc1OC | -6% | -2%
COc1ccc(-n2nc(C(=O)N3CCN(c4cccc(C)c4C)CC3)c3c4ccccc4n(C)c3c2=O)cc1 | -8% | 2%
Cc1cc(N2CCCCC2)nc2ccc(NC(=O)c3cccc(Cl)c3)cc12 | -11% | -10%
Cc1ccc(C(=O)COC(=O)c2cc(-c3ccccc3)nc3ccccc23)cc1C | -5% | -2%
CCCCOc1ccc(S(=O)(=O)Nc2ccc(-c3ccc(N4CCCCC4)nn3)cc2)cc1 | 32µM* | -5%
O=C(NC1=NCCS1)c1csc2ccccc12 | 16µM* | -14%
COc1ccccc1CNC(=O)C1CCCN(c2nnc(-n3c(C)ccc3C)s2)C1 (configuration not stated) | -6% | -4%
CC(/C=N/NC(=O)c1cc(-c2cccnc2)nc2c1c(C)nn2-c1ccccc1)=C\c1ccccc1 | 13µM* | -4%
Cc1ccc(OCCCN(C)C)c(Br)c1 | 3% | 2%
CCCOc1ccc(C2=NC(c3ccc(F)cc3)=Nc3ccc(OC)cc3N2)cc1 | 10µM* | -4%
CCCCC/C=C\C/C=C\C[C@H](O)/C=C/C=C\CCCC(=O)O | -12% | 1%
SMILES | Cruzain noTriton | Cruzain inh Det
Nc1cccc(N)c1 | ? | 11µM*
N#Cc1cccc(NC(=O)c2nc(-c3ccccc3)n(-c3ccccc3)n2)c1 | -9% | 1%
CSc1ccc(/C=C/c2nc3ccccc3n2S(=O)(=O)c2cccc(Cl)c2)cc1 | -1% | -11%
CCOc1cc(/C=N/Nc2nc(-c3cccc(S(=O)(=O)N4CCCC4)c3)cs2)ccc1O | 16µM* | -12%
COc1ccc(Cl)cc1NC(=O)CSc1nc(N2CCCCC2)nc(N2CCCCC2)n1 | 16µM* | 6%
O=C1C(SCCO)=C(SCCO)C(=O)c2ccccc21 | 25µM*! | ?
COC(=O)c1c(NC(=S)Nc2cc(OC)c(Cl)cc2OC)sc2c1CCCCC2 | 16µM* | -2%
Cc1sc2nc(SCc3ccccc3)n(Cc3ccco3)c(=O)c2c1C | ? | 0%
O=C(NCc1ccccc1)N1CCc2c(sc3c2CCCC3)C1c1ccccc1 (configuration not stated) | ? | -2%
Nc1cccc(Cl)c1 | 5% | 0%
Cc1ccccc1-c1cc(-c2ccccc2O)n[nH]1 | -14% | -10%

Compound activity deposited in PubChem BioAssay by National Center for Advancing Translational Sciences (NCATS).
